{"source": "the supplement of paper PMC4022240", "binders": {"B1": {"name": "H4 1-13 S G R G Kac G G K G L G Kac G (peptide)", "chain": "SGRGKGGKGLGKG"}, "B2": {"name": "H3 112-124 I H A K R V T I M P Kme D I (peptide)", "chain": "IHAKRVTIMPKDI"}, "B3": {"name": "H3 112-124 I H A K R V T I M P Kme3 D I (peptide)", "chain": "IHAKRVTIMPKDI"}, "B4": {"name": "H4 1-13 S G R G Kac G G Kac G L G Kac G (peptide)", "chain": "SGRGKGGKGLGKG"}, "B5": {"name": "H4 1-13 Sph G R G Kac G G K G L G K G (peptide)", "chain": "SGRGKGGKGLGKG"}}, "test_in_all_cases": "peptide microarray binding signal (635 nm), min-max normalized on array (fraction of array maximum); higher = stronger binding", "key": {"[1]": {"target": "T1, HaloTag-ATRX ADD domain (163-292)", "T1 chain": "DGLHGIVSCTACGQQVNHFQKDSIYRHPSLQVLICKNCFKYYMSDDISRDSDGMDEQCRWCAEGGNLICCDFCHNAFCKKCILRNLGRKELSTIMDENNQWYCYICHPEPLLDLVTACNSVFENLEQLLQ", "how_it_was_run": "(§1)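 For each library, binding signal was taken as the triplicate-spot mean intensity and then min-max scaled. Spots of histone 13-mer peptide–cellulose conjugates on nitrocellulose, printed in triplicate with a Cy3 tracer, were probed for 1 h at 4°C with either biotin-labelled HaloTag reader fusions (10 nM to 1 μM) and streptavidin-Alexa Fluor 647 or rabbit histone antibodies (1:10,000 to 1:2,000) and anti-rabbit Alexa 647. Readout at 635 nm came from an Axon GenePix 4000B.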"}, "[2]": {"target": "HaloTag-ING2 PHD (mouse Ing2 200-280)", "how_it_was_run": "as §1"}, "[3]": {"target": "anti-H3K4me3 antibody ab8580", "how_it_was_run": "as §1"}, "[4]": {"target": "anti-H3K9me3 antibody ab8898", "how_it_was_run": "as §1"}, "[5]": {"settings": "peptide region: H4 1-13, peptide modifications: H4K5ac H4K12ac, binder concentration: 1:2,000 dilution"}, "[6]": {"settings": "peptide region: H4 1-13, peptide modifications: H4K5ac H4K12ac, binder concentration: 1:10,000 dilution"}, "[7]": {"settings": "peptide region: H3 112-124, peptide modifications: H3K122me1, binder concentration: 1:2,000 dilution"}, "[8]": {"settings": "peptide region: H3 112-124, peptide modifications: H3K122me1, binder concentration: 1:10,000 dilution"}, "[9]": {"settings": "peptide region: H3 112-124, peptide modifications: H3K122me3, binder concentration: 1:2,000 dilution"}, "[10]": {"settings": "peptide region: H3 112-124, peptide modifications: H3K122me3, binder concentration: 1:10,000 dilution"}, "[11]": {"settings": "peptide region: H4 1-13, peptide modifications: H4K5ac H4K8ac H4K12ac, binder concentration: 1:2,000 dilution"}, "[12]": {"settings": "peptide region: H4 1-13, peptide modifications: H4K5ac H4K8ac H4K12ac, binder concentration: 1:10,000 dilution"}, "[13]": {"settings": "peptide region: H4 1-13, peptide modifications: H4S1ph H4K5ac, binder concentration: 1:2,000 dilution"}, "[14]": {"settings": "peptide region: H4 1-13, peptide modifications: H4S1ph H4K5ac, binder concentration: 1:10,000 dilution"}}, "note": "± gives the standard deviation."}
{"binder": "B1", "values": [{"measurement": "peptide microarray binding signal", "setting": "[1]; peptide region: H4 1-13, peptide modifications: H4K5ac H4K12ac, binder concentration: 50 nM", "value": "0.00552 ± 0.00053"}, {"measurement": "peptide microarray binding signal", "setting": "[1]; peptide region: H4 1-13, peptide modifications: H4K5ac H4K12ac, binder concentration: 500 nM", "value": "0.0164 ± 0.0029"}, {"measurement": "peptide microarray binding signal", "setting": "[2]; peptide region: H4 1-13, peptide modifications: H4K5ac H4K12ac, binder concentration: 10 nM", "value": "0.00352 ± 0.00063"}, {"measurement": "peptide microarray binding signal", "setting": "[2]; peptide region: H4 1-13, peptide modifications: H4K5ac H4K12ac, binder concentration: 100 nM", "value": "0.00822 ± 0.0021"}, {"measurement": "peptide microarray binding signal", "setting": "[3]; [5]", "value": "0.000547 ± 0.00012"}, {"measurement": "peptide microarray binding signal", "setting": "[3]; [6]", "value": "0.00217 ± 0.00014"}, {"measurement": "peptide microarray binding signal", "setting": "[4]; [5]", "value": "0.00131 ± 0.00038"}, {"measurement": "peptide microarray binding signal", "setting": "[4]; [6]", "value": "0.00196 ± 8e-05"}]}
{"binder": "B2", "values": [{"measurement": "peptide microarray binding signal", "setting": "[1]; peptide region: H3 112-124, peptide modifications: H3K122me1, binder concentration: 50 nM", "value": "0.00429 ± 0.00037"}, {"measurement": "peptide microarray binding signal", "setting": "[1]; peptide region: H3 112-124, peptide modifications: H3K122me1, binder concentration: 500 nM", "value": "0.0122 ± 0.0011"}, {"measurement": "peptide microarray binding signal", "setting": "[2]; peptide region: H3 112-124, peptide modifications: H3K122me1, binder concentration: 10 nM", "value": "0.0077 ± 0.0008"}, {"measurement": "peptide microarray binding signal", "setting": "[2]; peptide region: H3 112-124, peptide modifications: H3K122me1, binder concentration: 100 nM", "value": "0.00602 ± 0.00041"}, {"measurement": "peptide microarray binding signal", "setting": "[3]; [7]", "value": "0.00168 ± 0.00019"}, {"measurement": "peptide microarray binding signal", "setting": "[3]; [8]", "value": "0.00348 ± 0.0013"}, {"measurement": "peptide microarray binding signal", "setting": "[4]; [7]", "value": "0.00251 ± 0.00011"}, {"measurement": "peptide microarray binding signal", "setting": "[4]; [8]", "value": "0.00144 ± 5.1e-05"}]}
{"binder": "B3", "values": [{"measurement": "peptide microarray binding signal", "setting": "[1]; peptide region: H3 112-124, peptide modifications: H3K122me3, binder concentration: 50 nM", "value": "0.00423 ± 4.3e-05"}, {"measurement": "peptide microarray binding signal", "setting": "[1]; peptide region: H3 112-124, peptide modifications: H3K122me3, binder concentration: 500 nM", "value": "0.0122 ± 0.00089"}, {"measurement": "peptide microarray binding signal", "setting": "[2]; peptide region: H3 112-124, peptide modifications: H3K122me3, binder concentration: 10 nM", "value": "0.00489 ± 0.00015"}, {"measurement": "peptide microarray binding signal", "setting": "[2]; peptide region: H3 112-124, peptide modifications: H3K122me3, binder concentration: 100 nM", "value": "0.0106 ± 0.00081"}, {"measurement": "peptide microarray binding signal", "setting": "[3]; [9]", "value": "0.000868 ± 3.3e-05"}, {"measurement": "peptide microarray binding signal", "setting": "[3]; [10]", "value": "0.00126 ± 7.5e-05"}, {"measurement": "peptide microarray binding signal", "setting": "[4]; [9]", "value": "0.0125 ± 0.002"}, {"measurement": "peptide microarray binding signal", "setting": "[4]; [10]", "value": "0.00381 ± 0.00041"}]}
{"binder": "B4", "values": [{"measurement": "peptide microarray binding signal", "setting": "[1]; peptide region: H4 1-13, peptide modifications: H4K5ac H4K8ac H4K12ac, binder concentration: 50 nM", "value": "0.00417 ± 0.00038"}, {"measurement": "peptide microarray binding signal", "setting": "[1]; peptide region: H4 1-13, peptide modifications: H4K5ac H4K8ac H4K12ac, binder concentration: 500 nM", "value": "0.00538 ± 0.00043"}, {"measurement": "peptide microarray binding signal", "setting": "[2]; peptide region: H4 1-13, peptide modifications: H4K5ac H4K8ac H4K12ac, binder concentration: 10 nM", "value": "0.00418 ± 0.00011"}, {"measurement": "peptide microarray binding signal", "setting": "[2]; peptide region: H4 1-13, peptide modifications: H4K5ac H4K8ac H4K12ac, binder concentration: 100 nM", "value": "0.00645 ± 0.00041"}, {"measurement": "peptide microarray binding signal", "setting": "[3]; [11]", "value": "0.00128 ± 0.00011"}, {"measurement": "peptide microarray binding signal", "setting": "[3]; [12]", "value": "0.001541 ± 1.5e-05"}, {"measurement": "peptide microarray binding signal", "setting": "[4]; [11]", "value": "0.000695 ± 4.8e-05"}, {"measurement": "peptide microarray binding signal", "setting": "[4]; [12]", "value": "0.001441 ± 1.4e-05"}]}
{"binder": "B5", "values": [{"measurement": "peptide microarray binding signal", "setting": "[1]; peptide region: H4 1-13, peptide modifications: H4S1ph H4K5ac, binder concentration: 50 nM", "value": "0.00348 ± 3.8e-05"}, {"measurement": "peptide microarray binding signal", "setting": "[1]; peptide region: H4 1-13, peptide modifications: H4S1ph H4K5ac, binder concentration: 500 nM", "value": "0.0117 ± 0.00091"}, {"measurement": "peptide microarray binding signal", "setting": "[2]; peptide region: H4 1-13, peptide modifications: H4S1ph H4K5ac, binder concentration: 10 nM", "value": "0.001373 ± 8.3e-06"}, {"measurement": "peptide microarray binding signal", "setting": "[2]; peptide region: H4 1-13, peptide modifications: H4S1ph H4K5ac, binder concentration: 100 nM", "value": "0.00269 ± 6.7e-05"}, {"measurement": "peptide microarray binding signal", "setting": "[3]; [13]", "value": "0.000208 ± 2.2e-06"}, {"measurement": "peptide microarray binding signal", "setting": "[3]; [14]", "value": "0.000856 ± 8.9e-06"}, {"measurement": "peptide microarray binding signal", "setting": "[4]; [13]", "value": "0.000362 ± 6.3e-06"}, {"measurement": "peptide microarray binding signal", "setting": "[4]; [14]", "value": "0.000692 ± 7.3e-06"}]}
